7 compounds from PubChem BioAssay (NCATS) can be followed below.

Results filed as inconclusive are left out. Active and inactive are the calls of the source. Unless noted, calls come from the whole dose curve; as a rule, active = well fitted inhibition curve with a large enough effect; inconclusive = small, poorly fitted or top-dose-only effect; inactive = flat fitted curve, though single readings scatter.

For one assay, the system named is 3D7. As to the kind of experiment: qHTS profiling for inhibitors of Plasmodium falciparum proliferation (AID 504749). Note: nearly all actives have a fitted effect of over 60% in size. The following applies: P. falciparum in erythrocytes, SYBR Green DNA, 72 h; series mostly up to 12.8 µM. The procedure, abridged: (§1)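 Fluorescence of SYBR Green-bound parasite DNA, read at 485/535 nm, served as the growth measure. Infected erythrocytes were cultured with compound 72 h; artemisinin (0.29 uM) and DMSO wells defined the normalization range.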

The next assay has as its system AA1029. The description is as above. The following applies: P. falciparum in erythrocytes, SYBR Green DNA, 72 h; series mostly up to 12.8 µM. An outline of the steps: as §1
Another assay deals with ATS189. The assay is described as above. To be noted: P. falciparum in erythrocytes, SYBR Green DNA, 72 h; series mostly up to 12.8 µM. An outline of the steps: as §1
In the next assay the test system is CP185. Described as above. To be noted: P. falciparum in erythrocytes, SYBR Green DNA, 72 h; series mostly up to 12.8 µM. The procedure, abridged: as §1
The subject of another assay is CP192. Described as above. To be noted: P. falciparum in erythrocytes, SYBR Green DNA, 72 h; series mostly up to 12.8 µM. An outline of the steps: as §1
Another assay deals with CP201. Described as above. To be noted: P. falciparum in erythrocytes, SYBR Green DNA, 72 h; series mostly up to 12.8 µM. An outline of the steps:
as §1

The test system of the next assay is CP238. Described as above. The following applies: P. falciparum in erythrocytes, SYBR Green DNA, 72 h; series mostly up to 12.8 µM. An outline of the steps: as §1
In another assay the test system is CP250. Described as above. The following applies: P. falciparum in erythrocytes, SYBR Green DNA, 72 h; series mostly up to 12.8 µM. The procedure, abridged: as §1
Another assay deals with CP262. Described as above. The following applies: P. falciparum in erythrocytes, SYBR Green DNA, 72 h; series mostly up to 12.8 µM. An outline of the steps:
as §1

In another assay the test system is CP265. Described as above. The following applies: P. falciparum in erythrocytes, SYBR Green DNA, 72 h; series mostly up to 12.8 µM. The procedure, abridged:
as §1

A further assay relates to CP268. The description is as above. The following applies: P. falciparum in erythrocytes, SYBR Green DNA, 72 h; series mostly up to 12.8 µM. An outline of the steps: as §1
A further assay has as its system CP291. The description is as above. To be noted: P. falciparum in erythrocytes, SYBR Green DNA, 72 h; series mostly up to 12.8 µM. The procedure, abridged: as §1
The subject of the next assay is CP315. The assay is described as above. The following applies: P. falciparum in erythrocytes, SYBR Green DNA, 72 h; series mostly up to 12.8 µM. An outline of the steps: as §1
In the next assay the test system is DIV30. The assay is described as above. To be noted: P. falciparum in erythrocytes, SYBR Green DNA, 72 h; series mostly up to 12.8 µM. An outline of the steps: as §1
The next assay deals with JCK. Described as above. The following applies: P. falciparum in erythrocytes, SYBR Green DNA, 72 h; series mostly up to 12.8 µM. The procedure, abridged:
as §1

In another assay the test system is PAD. Described as above. The following applies: P. falciparum in erythrocytes, SYBR Green DNA, 72 h; series mostly up to 12.8 µM. The procedure, abridged: as §1
The test system of a further assay is PC26. The description is as above. To be noted: P. falciparum in erythrocytes, SYBR Green DNA, 72 h; series mostly up to 12.8 µM. An outline of the steps:
as §1

Another assay has as its system SC27B. The description is as above. The following applies: P. falciparum in erythrocytes, SYBR Green DNA, 72 h; series mostly up to 12.8 µM. The procedure, abridged: as §1
Another assay deals with TAB109. Described as above. The following applies: P. falciparum in erythrocytes, SYBR Green DNA, 72 h; series mostly up to 12.8 µM. An outline of the steps: as §1
The target of assay [1] is Cytochrome P450 1A2 (Homo sapiens) (UniProt P05177). As to the kind of experiment: p450-cyp1a2 (AID 410; calls by dose curve). The procedure, abridged:
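20nM CYP1A2, 100uM Luciferin-ME (=Km), 100mM KPO4; cpd 10 min RT; +NADPH regen, 60 min RT; stop/detect 20 min; luminescence. Normalized to furafylline 57 uM = full inhibition.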
Potency is the fitted concentration of half-maximal effect.

Chain of Cytochrome P450 1A2 (Homo sapiens) (P05177 whole entry, looked up): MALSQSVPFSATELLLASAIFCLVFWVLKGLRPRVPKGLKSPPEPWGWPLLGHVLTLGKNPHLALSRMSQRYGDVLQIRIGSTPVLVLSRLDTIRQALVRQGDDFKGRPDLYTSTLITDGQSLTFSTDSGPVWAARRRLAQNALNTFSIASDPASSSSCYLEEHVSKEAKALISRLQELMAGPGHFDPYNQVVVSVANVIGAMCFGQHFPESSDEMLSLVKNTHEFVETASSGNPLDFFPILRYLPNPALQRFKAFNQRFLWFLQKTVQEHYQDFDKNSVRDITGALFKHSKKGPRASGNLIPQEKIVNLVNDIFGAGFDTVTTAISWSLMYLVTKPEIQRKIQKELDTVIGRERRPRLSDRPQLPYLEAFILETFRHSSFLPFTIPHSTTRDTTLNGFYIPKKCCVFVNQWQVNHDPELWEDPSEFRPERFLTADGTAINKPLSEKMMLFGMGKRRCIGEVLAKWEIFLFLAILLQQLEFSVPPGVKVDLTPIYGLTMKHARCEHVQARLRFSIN

With `COc1cc(N[C@@H](C)CCCN)c2ncccc2c1`, the Potency with 3D7 was 1.78 µM (active); in the assay with AA1029, 2.51 µM (active); in the assay on ATS189, 2.24 µM (active); in the assay with CP185 it was 2 µM (active); with CP192, 2.56 µM (active); in the assay on CP201, 4.55 µM (active). In addition, the Potency is 2.24 µM (active) in the assay with CP238; 1.26 µM (active) with CP250; 1.28 µM (active) with CP262; 2 µM (active) in the assay on CP265; 1.61 µM (active) with CP268; 1.81 µM (active) with CP291. Moreover, the Potency was 5.73 µM (active) in the assay with CP315; 2.03 µM (active) in the assay with DIV30; 3.98 µM (active) in the assay on JCK; 0.891 µM (active) with PAD; 2.28 µM (active) with PC26; 2 µM (active) with SC27B. The Potency in the assay on TAB109 is 1.78 µM (active).

Consider `C1CCN2C[C@@H]3C[C@@H](CN4CCCC[C@H]34)[C@H]2C1`, for which the Potency result in the assay on 3D7, in the assay with AA1029, with ATS189, in the assay with CP185, in the assay with CP192 and in the assay on CP201 was “inactive” in each case. The Potency entry in the assay on CP238, with CP250, in the assay on CP262, in the assay with CP265, in the assay with CP268 and in the assay on CP291 was “inactive” in each case. The Potency entry in the assay on CP315, in the assay on DIV30, in the assay on JCK, in the assay on PAD, in the assay on PC26 and in the assay on SC27B was “inactive” in each case. In addition, the Potency entry with TAB109 was “inactive”.

Take `C[C@@H]1O[C@H](O[C@@H]2[C@H](C)O[C@H](O[C@@H]3[C@H](C)O[C@H](O[C@H]4CC[C@]5(C)[C@@H](CC[C@@H]6[C@H]5C[C@@H](O)[C@]5(C)[C@@H](C7=CC(=O)OC7)CC[C@]65O)C4)C[C@@H]3O)C[C@@H]2O)C[C@H](O)[C@@H]1O`: the Potency entry in assay [1] is “inactive”.

Regarding `Cc1cc2ccc(=O)oc2cc1OC[C@@H](O)C(C)(C)O`, the Potency in [1] is 39.8 µM (active).

For `C=Cc1c(C)c2cc3nc(cc4[nH]c(cc5nc(cc1[nH]2)C(C)=C5CCC(=O)O)c(CCC(=O)OC)c4C)[C@@]1(C)C3=CC=C(C(=O)OC)[C@H]1C(=O)OC` (tested in a mixture with another compound), the Potency is 3.98 µM (active) in assay [1]; 3.55 µM (active) with 3D7; 5.01 µM (active) with AA1029; 7.08 µM (active) with ATS189; 11.2 µM (active) in the assay with CP238; 10 µM (active) in the assay on CP250. The Potency in the assay on CP265 is 10 µM (active); in the assay with PAD, 1.41 µM (active); with SC27B, 5.62 µM (active); in the assay with TAB109, 5.01 µM (active). For the same compound, the Potency result with CP192, with CP201, in the assay on CP262, in the assay with CP291, with CP315 and in the assay on DIV30 was “inactive” each time. In addition, the Potency entry in the assay with PC26 was “inactive”.

Take `C/C1=C2N=C(/C=C3N=C(/C(C)=C4\[N-]C(C)(C5N=C1C(C)(CCC(=O)NCC(C)OP(=O)([O-])O[C@H]1C(O)C(n6cnc7cc(C)c(C)cc76)O[C@@H]1CO)C5CC(N)=O)C(C)(CC(N)=O)C4CCC(N)=O)C(C)(CC(N)=O)C\3CCC(N)=O)C(C)(C)C/2CCC(N)=O.[CH2-]C1OC(n2cnc3c(N)ncnc32)C(O)C1O.[Co]` (some centres undefined): the Potency entry with 3D7, in the assay with AA1029, in the assay with ATS189, in the assay on CP185, in the assay with CP192 and in the assay with CP201 was “inactive” in each case. For the same compound, the Potency entry in the assay on CP238, with CP250, in the assay on CP262, in the assay with CP265, in the assay with CP268 and in the assay with CP291 was “inactive” throughout. The Potency entry in the assay on CP315, with DIV30, in the assay with JCK, in the assay on PAD, in the assay with PC26 and with SC27B was “inactive” each time. Also, in the assay on TAB109, the Potency entry is “inactive”.

Regarding `CC1C2CCC3C4CC=C5CC(N(C)C)CC[C@@]5(C)C4CC[C@@]32CN1C` (some centres undefined), the Potency result in the assay with 3D7, with AA1029, in the assay on ATS189, in the assay with CP185, in the assay with CP192 and in the assay on CP201 was “inactive” in each case. Besides, the Potency result in the assay on CP238, in the assay on CP250, in the assay on CP262, in the assay with CP265, in the assay on CP268 and in the assay on CP291 was “inactive” in each case. The Potency entry in the assay with CP315, with DIV30, in the assay on JCK, in the assay with PAD, with PC26 and with SC27B was “inactive” each time.
